Consider 38 targets from the supplement of paper PMC10849652.

About 7,900 targets were measured; listed, in parts, are those with a hit and a random draw of the rest. About 0.6% of all pairs of compound and target were hits. A number with no mark means an inactive call.

Chain of UniProt O75822 (O75822 whole entry, looked up): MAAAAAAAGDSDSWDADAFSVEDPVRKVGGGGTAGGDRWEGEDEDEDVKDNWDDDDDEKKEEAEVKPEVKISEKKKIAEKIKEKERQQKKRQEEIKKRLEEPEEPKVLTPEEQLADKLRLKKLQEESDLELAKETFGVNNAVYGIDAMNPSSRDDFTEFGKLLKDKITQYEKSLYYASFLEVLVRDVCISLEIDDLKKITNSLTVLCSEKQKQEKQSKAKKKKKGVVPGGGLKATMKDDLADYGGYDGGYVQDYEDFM
Chain of UniProt P68104 (P68104 whole entry, looked up): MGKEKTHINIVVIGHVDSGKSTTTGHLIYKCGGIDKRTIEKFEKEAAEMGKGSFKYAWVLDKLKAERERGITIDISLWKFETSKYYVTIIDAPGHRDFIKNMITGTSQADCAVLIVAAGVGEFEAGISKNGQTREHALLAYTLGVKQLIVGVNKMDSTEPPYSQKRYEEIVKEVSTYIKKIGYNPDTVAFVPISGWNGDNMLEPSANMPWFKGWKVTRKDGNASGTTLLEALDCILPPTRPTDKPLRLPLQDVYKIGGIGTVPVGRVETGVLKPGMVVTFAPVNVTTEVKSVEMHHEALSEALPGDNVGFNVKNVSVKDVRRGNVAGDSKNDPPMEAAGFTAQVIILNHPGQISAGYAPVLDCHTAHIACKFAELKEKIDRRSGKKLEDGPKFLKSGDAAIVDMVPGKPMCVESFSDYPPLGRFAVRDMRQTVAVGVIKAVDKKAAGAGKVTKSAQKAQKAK
Chain of UniProt Q96GQ7 (Q96GQ7 whole entry, looked up): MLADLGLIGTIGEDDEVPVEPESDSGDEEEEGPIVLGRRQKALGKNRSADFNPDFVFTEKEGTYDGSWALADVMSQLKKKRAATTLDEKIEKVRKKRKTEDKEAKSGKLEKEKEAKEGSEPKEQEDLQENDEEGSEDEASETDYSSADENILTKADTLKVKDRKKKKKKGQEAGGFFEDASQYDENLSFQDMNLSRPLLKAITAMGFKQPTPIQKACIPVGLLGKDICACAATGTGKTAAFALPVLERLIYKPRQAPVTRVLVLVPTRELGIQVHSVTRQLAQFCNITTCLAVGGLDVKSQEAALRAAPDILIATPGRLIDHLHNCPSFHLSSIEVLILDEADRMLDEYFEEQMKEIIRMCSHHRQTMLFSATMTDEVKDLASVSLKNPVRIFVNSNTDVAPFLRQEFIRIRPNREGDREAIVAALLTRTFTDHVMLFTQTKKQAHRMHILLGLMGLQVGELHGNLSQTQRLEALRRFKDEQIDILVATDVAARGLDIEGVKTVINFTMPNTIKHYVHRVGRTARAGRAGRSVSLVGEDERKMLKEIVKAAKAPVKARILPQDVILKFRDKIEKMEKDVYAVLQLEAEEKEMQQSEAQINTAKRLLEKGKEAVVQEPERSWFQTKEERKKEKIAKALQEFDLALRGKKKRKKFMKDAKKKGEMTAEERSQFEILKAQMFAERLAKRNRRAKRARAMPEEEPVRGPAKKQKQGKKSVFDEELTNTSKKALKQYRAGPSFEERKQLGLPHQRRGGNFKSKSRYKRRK
Chain of UniProt P98173 (P98173 whole entry, looked up): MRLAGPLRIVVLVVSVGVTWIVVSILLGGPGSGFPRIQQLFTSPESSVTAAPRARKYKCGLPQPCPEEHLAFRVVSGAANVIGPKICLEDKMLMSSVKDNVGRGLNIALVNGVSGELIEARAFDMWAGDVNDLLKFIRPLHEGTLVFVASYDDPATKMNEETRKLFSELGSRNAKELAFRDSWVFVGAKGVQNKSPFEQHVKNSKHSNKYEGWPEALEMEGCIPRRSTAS
Chain of UniProt P39880 (P39880 whole entry, looked up): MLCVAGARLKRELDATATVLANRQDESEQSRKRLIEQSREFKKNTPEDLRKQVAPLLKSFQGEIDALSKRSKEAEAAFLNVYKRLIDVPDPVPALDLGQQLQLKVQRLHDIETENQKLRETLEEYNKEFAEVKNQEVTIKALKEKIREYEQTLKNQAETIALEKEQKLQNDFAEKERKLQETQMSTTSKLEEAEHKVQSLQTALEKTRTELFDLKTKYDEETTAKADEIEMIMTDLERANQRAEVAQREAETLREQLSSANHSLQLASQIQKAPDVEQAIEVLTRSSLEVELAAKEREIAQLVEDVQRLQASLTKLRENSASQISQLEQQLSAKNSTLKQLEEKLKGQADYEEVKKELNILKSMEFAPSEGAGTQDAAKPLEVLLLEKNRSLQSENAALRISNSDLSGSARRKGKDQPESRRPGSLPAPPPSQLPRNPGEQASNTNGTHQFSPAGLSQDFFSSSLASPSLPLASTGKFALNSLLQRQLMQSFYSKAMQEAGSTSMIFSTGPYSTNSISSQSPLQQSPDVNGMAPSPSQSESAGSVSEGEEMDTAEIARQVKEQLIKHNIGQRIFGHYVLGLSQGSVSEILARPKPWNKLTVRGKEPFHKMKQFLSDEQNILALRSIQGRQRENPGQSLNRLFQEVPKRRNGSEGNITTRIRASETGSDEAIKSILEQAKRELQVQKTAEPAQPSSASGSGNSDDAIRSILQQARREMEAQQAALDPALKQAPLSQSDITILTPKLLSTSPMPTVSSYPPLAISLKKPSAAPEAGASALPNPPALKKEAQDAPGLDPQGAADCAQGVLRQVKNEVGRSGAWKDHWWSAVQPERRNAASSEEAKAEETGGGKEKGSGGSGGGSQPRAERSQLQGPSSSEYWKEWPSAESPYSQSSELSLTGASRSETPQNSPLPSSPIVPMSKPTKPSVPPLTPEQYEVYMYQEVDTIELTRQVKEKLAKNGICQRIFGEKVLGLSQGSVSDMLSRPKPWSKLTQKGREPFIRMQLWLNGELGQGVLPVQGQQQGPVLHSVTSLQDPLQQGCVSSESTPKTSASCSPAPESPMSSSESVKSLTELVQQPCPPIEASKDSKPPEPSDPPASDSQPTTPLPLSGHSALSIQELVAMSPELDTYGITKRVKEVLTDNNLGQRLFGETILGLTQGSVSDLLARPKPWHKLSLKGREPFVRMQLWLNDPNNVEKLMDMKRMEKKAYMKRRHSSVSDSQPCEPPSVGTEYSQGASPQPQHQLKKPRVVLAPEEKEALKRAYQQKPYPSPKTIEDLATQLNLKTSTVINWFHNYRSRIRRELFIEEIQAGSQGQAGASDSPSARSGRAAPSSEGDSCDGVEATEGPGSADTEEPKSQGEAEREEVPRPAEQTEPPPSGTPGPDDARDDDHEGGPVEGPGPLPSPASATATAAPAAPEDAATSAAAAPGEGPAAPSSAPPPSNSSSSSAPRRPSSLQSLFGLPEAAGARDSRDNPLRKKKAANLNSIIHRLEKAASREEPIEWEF
Chain of UniProt P18146 (P18146 whole entry, looked up): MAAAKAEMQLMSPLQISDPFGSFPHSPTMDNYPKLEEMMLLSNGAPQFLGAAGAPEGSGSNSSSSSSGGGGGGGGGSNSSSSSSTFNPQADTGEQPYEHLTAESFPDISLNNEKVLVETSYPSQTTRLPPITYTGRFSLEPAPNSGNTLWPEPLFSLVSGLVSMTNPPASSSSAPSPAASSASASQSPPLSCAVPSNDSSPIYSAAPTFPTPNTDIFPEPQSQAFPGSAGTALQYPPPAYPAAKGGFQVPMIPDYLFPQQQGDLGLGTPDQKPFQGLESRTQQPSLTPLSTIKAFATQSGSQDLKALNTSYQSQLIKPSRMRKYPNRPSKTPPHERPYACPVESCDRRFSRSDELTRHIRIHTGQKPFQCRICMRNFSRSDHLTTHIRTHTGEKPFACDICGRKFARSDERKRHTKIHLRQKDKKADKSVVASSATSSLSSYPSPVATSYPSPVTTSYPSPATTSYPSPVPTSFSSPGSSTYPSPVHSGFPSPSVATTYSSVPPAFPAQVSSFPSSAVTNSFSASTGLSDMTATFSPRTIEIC
Chain of UniProt Q96GG9 (Q96GG9 whole entry, looked up): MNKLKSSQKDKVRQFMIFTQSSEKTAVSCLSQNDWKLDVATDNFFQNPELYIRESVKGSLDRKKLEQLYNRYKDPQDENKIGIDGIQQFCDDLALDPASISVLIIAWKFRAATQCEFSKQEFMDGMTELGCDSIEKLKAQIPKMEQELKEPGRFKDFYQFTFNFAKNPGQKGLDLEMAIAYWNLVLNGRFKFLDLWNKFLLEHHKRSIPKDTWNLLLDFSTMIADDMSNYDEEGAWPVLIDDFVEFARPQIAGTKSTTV
Chain of UniProt Q8IYI6 (Q8IYI6 whole entry, looked up): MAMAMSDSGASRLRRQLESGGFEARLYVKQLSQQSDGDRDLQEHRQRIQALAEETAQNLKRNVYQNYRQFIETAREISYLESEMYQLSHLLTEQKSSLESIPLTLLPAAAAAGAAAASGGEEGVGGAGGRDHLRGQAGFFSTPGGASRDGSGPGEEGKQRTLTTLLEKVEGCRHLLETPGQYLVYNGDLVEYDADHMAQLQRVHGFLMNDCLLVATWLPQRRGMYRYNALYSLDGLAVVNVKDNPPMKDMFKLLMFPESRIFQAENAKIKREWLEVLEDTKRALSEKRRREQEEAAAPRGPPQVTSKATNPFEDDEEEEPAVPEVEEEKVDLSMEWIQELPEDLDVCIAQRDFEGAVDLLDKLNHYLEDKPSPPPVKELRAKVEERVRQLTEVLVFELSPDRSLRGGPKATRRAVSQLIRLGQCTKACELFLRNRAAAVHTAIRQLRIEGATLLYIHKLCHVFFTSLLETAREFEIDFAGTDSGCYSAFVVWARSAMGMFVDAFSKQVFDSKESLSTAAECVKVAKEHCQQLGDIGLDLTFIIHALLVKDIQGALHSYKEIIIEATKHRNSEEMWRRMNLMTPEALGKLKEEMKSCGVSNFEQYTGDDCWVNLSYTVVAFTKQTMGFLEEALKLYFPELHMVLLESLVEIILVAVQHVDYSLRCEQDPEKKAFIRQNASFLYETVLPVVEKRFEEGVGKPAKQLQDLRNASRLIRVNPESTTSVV
Chain of UniProt Q8N8J7 (Q8N8J7 whole entry, looked up): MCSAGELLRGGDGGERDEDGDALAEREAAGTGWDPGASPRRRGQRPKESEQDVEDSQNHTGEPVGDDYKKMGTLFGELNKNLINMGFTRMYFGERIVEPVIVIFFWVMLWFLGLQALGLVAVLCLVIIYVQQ

Compound in the test: CC1=C(C2=C(C=C1)C(=O)C3=CC=CC=C3N2CCCN)C
Description: log2 fold change, soluble protein after heating vs DMSO (PISA); higher = thermal stabilisation; K562 cells, 10 uM, 30 min; active = over 0.2 and 3.5 SD of the protein, either way, in both replicates (recomputed). In outline: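 Values are thermal stability changes relative to control samples and are taken from duplicates. They are stated as log2 fold changes. Before quantification by TMTpro 16plex LC-MS/MS with equalised channel sums, K562 cells at 2×10^6 cells/mL were treated with 10 μM compound for 30 min, heated in aliquots for 3 min across 48°C-58°C, pooled, extracted in PBS with 0.5% NP-40 at 4°C, and centrifuged at 21,000xg for 90 min to give the soluble supernatant.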
Consider EIF2AK3 (UniProt Q9NZJ5), for which the log2 fold change is 0.032. Take DCUN1D1 (UniProt Q96GG9): the log2 fold change is 0.018. Under EIF3J isoform 2 (UniProt O75822) stands 0.107. Under DCAF10 (UniProt Q5QP82) stands 0.01; under DENND10 (UniProt Q8TCE6), -0.185; under EIF2AK1 (UniProt Q9BQI3), -0.114. Regarding FAM3A (UniProt P98173), the log2 fold change is 0.088. Under ELOVL5 isoform 2 (UniProt Q9NYP7) stands 0.002; under DEGS1 (UniProt O15121), 0.197; under DHCR7 (UniProt Q9UBM7), 0.15. For EIF4G3 isoform 3 (UniProt O43432), the log2 fold change was 0.03. In the case of EIF3J (UniProt O75822), the log2 fold change was -0.025. Under E2F4 (UniProt Q16254) stands -0.119; under DOHH (UniProt Q9BU89), 0.189. As to ERLIN2 (UniProt O94905), the log2 fold change is 0.013. Take DPYSL2 (UniProt Q16555): the log2 fold change was 0.01. Under EEF1A1 (UniProt P68104) stands -0.178; under EHBP1L1 (UniProt Q8N3D4), 0.028. Under EXOC8 (UniProt Q8IYI6) stands -0.002; under DYNC1I2 isoform 2 (UniProt Q13409), -0.05; under DTWD1 (UniProt Q8N5C7), 0.136. With DOLPP1 (UniProt Q86YN1), the log2 fold change was 0.036.

As to ERCC6 (UniProt Q03468), the log2 fold change was -0.041. As for CUX1 isoform 3 (UniProt P39880), the log2 fold change was 0.153.

As to ELOVL7 (UniProt A1L3X0), the log2 fold change was 0.062.

Turning to DUS3L (UniProt Q96G46), the log2 fold change is -0.005. For EIF2S3 (UniProt P41091), the log2 fold change was 0.195.

EGR1 (UniProt P18146): the log2 fold change was -0.472. Under DDX27 (UniProt Q96GQ7) stands -0.351.

For EED, A0A5F9ZI63, the log2 fold change is 0.145.

Regarding ELF1 (UniProt P32519), the log2 fold change was -0.473. Under EZH2 isoform 2 (UniProt Q15910) stands -0.11. Under DNM2 (UniProt P50570) stands 0.076; under EXOSC10 (UniProt Q01780), 0.076. Under FAM117B (UniProt Q6P1L5) stands 0.037; under DBN1 isoform 3 (UniProt Q16643), -0.091. As to EIF4A1 (UniProt P60842), the log2 fold change is 0.017.

Turning to FAM241A (UniProt Q8N8J7), the log2 fold change is -0.008.
